# Values joined by “and” are separate entries in the source; they are usually repeats but may differ in a detail not shown here. Identical values can stand only once. Results filed as inconclusive are left out. More than one record can exist for a structure, and the calls need not agree. Active and inactive are the calls of the source. How the source made its calls: active means hit-call score of the fitted dose curve at least 0.9, where 1 is the maximum; inconclusive means response in the unintended direction; inactive means score below 0.9.
# Assays:
# NCBI gene 100848466 = assay: NVS_NR_bPR: NovaScreen (NVS) Nuclear Receptor Binding Assay for bovine Progextron Receptor (PR) (AID 2283343);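 on AC50: actives lower bound radioligand signal below DMSO meaning displacement of the label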
# Procedure, shortened: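 Bovine uterine membrane preparation, cell-free; radioligand competitive displacement measured by scintillation counting 18 hours after dosing. Loss of signal versus DMSO baseline indicates binding; primary HTS single concentration 25 uM in duplicate, actives followed in concentration series.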
# [1] = molecular target: bovine Estrogen Receptor (ER), ESR1 (gene 407238) (UniProt P49884); assay: NVS_NR_bER: NovaScreen (NVS) Nuclear Receptor Binding Assay for bovine Estrogen Receptor (ER) (AID 2283345);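 further: actives lower the bound radioligand count which means they displace the ER ligand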
# Chain of bovine Estrogen Receptor (ER), ESR1 (gene 407238) (P49884 whole entry, looked up): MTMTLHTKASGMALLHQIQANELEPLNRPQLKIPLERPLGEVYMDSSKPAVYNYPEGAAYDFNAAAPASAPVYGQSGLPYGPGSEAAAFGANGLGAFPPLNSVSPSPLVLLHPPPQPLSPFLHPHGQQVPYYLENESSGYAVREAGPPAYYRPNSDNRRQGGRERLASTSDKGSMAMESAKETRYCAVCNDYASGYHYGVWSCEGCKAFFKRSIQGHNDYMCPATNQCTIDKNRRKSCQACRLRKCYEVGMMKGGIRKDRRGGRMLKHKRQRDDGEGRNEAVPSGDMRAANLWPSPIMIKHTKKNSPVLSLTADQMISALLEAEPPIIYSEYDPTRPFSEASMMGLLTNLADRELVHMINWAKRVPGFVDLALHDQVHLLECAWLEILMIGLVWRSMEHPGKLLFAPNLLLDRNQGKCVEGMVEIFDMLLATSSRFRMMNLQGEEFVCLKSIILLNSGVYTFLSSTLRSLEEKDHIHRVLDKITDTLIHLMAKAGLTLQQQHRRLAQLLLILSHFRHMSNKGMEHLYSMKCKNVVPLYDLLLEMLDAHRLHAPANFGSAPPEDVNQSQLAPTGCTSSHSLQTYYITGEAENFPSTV
# Procedure, shortened: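 Cell-free radioligand binding with receptor from bovine uterine membranes, read by scintillation counting 18 h after dosing. Loss of specific binding was scored against DMSO; primary screen at 25 uM in duplicate, actives then run as concentration series.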
# [2] = molecular target: chimpanzee Androgen Receptor (AR), AR (gene 747460) (UniProt O97775); assay: NVS_NR_cAR: NovaScreen (NVS) Nuclear Receptor Binding Assay for chimpanzee Androgen Receptor (AR) (AID 2283346);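 further: radioligand displacement from AR measured by scintillation counting in a cell-free assay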
# Chain of chimpanzee Androgen Receptor (AR), AR (gene 747460) (O97775 whole entry, looked up): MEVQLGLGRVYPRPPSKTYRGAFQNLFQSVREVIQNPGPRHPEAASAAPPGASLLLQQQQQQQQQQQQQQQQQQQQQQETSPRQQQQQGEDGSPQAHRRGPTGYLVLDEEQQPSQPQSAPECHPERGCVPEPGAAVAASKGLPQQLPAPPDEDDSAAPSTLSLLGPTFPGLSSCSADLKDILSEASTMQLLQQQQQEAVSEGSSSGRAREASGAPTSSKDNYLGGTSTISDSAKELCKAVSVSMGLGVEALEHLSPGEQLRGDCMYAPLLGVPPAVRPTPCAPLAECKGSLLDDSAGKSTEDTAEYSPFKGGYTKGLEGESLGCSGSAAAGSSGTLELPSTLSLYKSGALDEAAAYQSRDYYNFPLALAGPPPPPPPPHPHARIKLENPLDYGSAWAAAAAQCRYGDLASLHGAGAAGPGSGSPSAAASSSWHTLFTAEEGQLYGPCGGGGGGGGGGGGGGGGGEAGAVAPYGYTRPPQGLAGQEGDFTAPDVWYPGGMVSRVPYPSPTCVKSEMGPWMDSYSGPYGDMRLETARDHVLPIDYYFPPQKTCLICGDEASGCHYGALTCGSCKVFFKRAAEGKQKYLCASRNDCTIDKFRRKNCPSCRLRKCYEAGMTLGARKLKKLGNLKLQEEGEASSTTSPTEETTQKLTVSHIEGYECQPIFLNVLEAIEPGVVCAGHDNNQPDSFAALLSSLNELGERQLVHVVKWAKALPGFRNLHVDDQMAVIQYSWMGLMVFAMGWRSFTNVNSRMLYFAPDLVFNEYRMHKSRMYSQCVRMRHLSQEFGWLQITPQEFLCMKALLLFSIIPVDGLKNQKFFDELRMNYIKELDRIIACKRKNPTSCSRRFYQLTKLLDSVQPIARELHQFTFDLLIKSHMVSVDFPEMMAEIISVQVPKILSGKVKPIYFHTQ
# Procedure, shortened: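 Cell-free radioligand displacement using receptor protein extracted from Sf9/Sf21 cells; bound radioligand measured by scintillation counting 72 hours after chemical dosing. Loss of signal versus DMSO baseline indicates binding; primary screen single-concentration in duplicate at 25 uM, actives followed in concentration series.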
# [3] = molecular target: Estrogen receptor beta (Homo sapiens) (UniProt Q92731); assay: OT_ER_ERbERb_0480: Odyssey Thera (OT) 8-hour HEK293T Protein-Complementation Assay for Estrogen Receptor-beta/-beta Homodimer (AID 2283357);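 further: active means signal gain over DMSO baseline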
# Chain of Estrogen receptor beta (Homo sapiens) (Q92731 whole entry, looked up, the tested form may be a part): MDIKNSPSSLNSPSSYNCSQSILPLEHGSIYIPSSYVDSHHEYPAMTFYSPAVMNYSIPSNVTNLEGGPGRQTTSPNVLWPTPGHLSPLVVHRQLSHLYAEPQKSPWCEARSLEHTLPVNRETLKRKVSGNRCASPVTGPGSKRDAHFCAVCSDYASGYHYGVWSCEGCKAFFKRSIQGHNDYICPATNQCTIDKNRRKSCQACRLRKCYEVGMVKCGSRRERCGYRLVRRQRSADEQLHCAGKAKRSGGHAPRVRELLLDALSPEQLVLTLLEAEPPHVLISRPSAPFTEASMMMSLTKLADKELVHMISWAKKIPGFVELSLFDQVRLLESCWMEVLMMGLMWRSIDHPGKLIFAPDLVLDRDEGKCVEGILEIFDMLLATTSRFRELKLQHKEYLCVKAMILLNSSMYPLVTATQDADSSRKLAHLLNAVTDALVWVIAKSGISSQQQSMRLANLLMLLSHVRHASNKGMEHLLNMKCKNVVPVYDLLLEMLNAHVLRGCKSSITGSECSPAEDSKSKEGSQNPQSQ
# Procedure, shortened: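 Readout: increase in mean fluorescence intensity (nucleus for agonists; nucleus plus cytoplasm for antagonists) relative to DMSO, from a reporter-fragment complementation of human ER-beta LBD homodimer in HEK293T cells dosed 8 hours.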
# PGR (gene 5241) = PGR (gene 5241) (UniProt P06401); assay: NVS_NR_hPR: NovaScreen (NVS) Nuclear Receptor Binding Assay for human Progestron Receptor (PR) (AID 2283360)
# Chain of PGR (gene 5241) (P06401 whole entry, looked up): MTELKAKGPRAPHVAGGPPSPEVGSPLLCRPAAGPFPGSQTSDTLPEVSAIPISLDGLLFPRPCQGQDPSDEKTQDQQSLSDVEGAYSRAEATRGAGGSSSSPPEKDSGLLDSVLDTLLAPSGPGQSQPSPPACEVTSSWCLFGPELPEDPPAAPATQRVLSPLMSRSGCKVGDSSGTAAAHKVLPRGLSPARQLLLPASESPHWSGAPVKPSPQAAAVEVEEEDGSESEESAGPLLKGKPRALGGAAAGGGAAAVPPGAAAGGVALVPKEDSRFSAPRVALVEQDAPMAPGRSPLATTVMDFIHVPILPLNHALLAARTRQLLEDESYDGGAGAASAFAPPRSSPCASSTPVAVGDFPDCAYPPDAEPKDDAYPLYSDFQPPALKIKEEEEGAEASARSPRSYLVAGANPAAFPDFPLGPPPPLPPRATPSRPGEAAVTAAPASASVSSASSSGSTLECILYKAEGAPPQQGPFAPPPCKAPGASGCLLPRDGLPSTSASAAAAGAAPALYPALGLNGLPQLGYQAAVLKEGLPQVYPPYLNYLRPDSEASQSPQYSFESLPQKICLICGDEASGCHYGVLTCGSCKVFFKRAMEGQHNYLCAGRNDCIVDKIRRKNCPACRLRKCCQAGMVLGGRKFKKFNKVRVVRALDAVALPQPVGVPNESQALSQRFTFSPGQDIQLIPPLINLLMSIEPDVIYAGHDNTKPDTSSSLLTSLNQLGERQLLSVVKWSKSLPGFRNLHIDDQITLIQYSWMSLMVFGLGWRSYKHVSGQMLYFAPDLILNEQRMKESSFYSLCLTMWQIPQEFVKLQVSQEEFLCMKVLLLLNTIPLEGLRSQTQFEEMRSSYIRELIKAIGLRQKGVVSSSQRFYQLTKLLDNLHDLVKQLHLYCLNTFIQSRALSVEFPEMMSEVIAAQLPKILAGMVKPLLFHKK
# Procedure, shortened: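 Cell-free radioligand binding using receptor protein extracted from T47D cells, read by scintillation counting 18 hours after dosing. Loss of signal relative to DMSO baseline indicates displacement; primary screen single concentration 25 uM in duplicate, actives followed in concentration series.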
# [4] = molecular target: human Constitutive Androstane Receptor (CAR), NR1I3 (gene 9970) (UniProt Q14994); assay: NVS_NR_hCAR_Antagonist: NovaScreen (NVS) Nuclear Receptor Binding Assay for human Constitutive Androstane Receptor Antagonism (CAR) (AID 2283344)
# Procedure, shortened: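 Cell-free TR-FRET binding read 1 h after dosing, antagonist mode; loss of signal versus DMSO baseline. Primary screen in duplicate at a single 25 uM; actives retested in concentration series.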
# [5] = molecular target: rat Glycine Receptor, Strychnine-sensitive (GlyRStrySens), Glra1 (gene 25674) (UniProt P07727); assay: NVS_LGIC_rGlyRStrySens: NovaScreen (NVS) Ligand-Gated Ion Channel Assay for rat Glycine Receptor, Strychnine-sensitive (GlyRStrySens) (AID 2283341)
# Procedure, shortened: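 Radioligand displacement on rat spinal cord membranes, 1 hr, filter scintillation read-out. Single-concentration duplicate screen at 25 uM; chemicals meeting threshold (e.g., 30% inhibition) rerun in concentration-response up to 50 uM. Loss of binding fitted versus DMSO.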
# [6] = system: guinea pig Histamine Receptor (H2), gene 100729734; assay: NVS_GPCR_gH2: NovaScreen (NVS) G Protein-Coupled Receptor Assay for guinea pig Histamine Receptor (H2) (AID 2283342)
# Procedure, shortened: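 Radioligand displacement on guinea pig striatal membranes, 1 h after dosing, filter-based scintillation counting; loss of signal versus DMSO. Single-point screen at 25 uM in duplicate, then concentration-response up to 50 uM.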
# [7] = molecular target: Estrogen receptor (Homo sapiens) (UniProt P03372); assay: NVS_NR_hER: NovaScreen (NVS) Nuclear Receptor Binding Assay for human Estrogen Receptor (ER) (AID 2283348)
# Chain of Estrogen receptor (Homo sapiens) (P03372 whole entry, looked up, the tested form may be a part): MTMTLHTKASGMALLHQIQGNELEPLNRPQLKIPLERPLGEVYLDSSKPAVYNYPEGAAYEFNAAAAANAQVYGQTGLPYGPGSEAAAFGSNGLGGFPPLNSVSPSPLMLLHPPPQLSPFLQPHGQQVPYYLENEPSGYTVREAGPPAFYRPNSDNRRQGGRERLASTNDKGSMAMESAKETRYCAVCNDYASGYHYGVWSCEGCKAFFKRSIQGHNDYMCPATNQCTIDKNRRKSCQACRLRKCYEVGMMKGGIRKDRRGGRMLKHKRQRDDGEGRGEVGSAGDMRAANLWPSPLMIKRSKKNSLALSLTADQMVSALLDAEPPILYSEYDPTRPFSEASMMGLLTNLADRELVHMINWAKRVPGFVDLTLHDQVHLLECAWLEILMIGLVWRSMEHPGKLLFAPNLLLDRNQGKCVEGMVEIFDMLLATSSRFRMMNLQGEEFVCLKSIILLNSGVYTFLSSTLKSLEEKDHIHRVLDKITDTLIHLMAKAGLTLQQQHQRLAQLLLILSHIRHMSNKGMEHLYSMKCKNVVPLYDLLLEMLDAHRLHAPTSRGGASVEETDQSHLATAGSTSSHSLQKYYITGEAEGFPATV
# Procedure, shortened: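 Cell-free radioligand binding with protein extracted from MCF7 cells; scintillation counting 18 hours after dosing. Loss of signal versus DMSO baseline read as displacement; primary single-concentration screen at 25 uM in duplicate, actives retested in concentration series.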
# [8] = molecular target: Estrogen receptor (Homo sapiens) (UniProt P03372); assay: OT_ER_ERaERa_1440: Odyssey Thera (OT) 24-hour HEK293T Protein-Complementation Assay for Estrogen Receptor-alpha/-alpha Homodimer (AID 2283349);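 further: hits raise fluorescence above DMSO for agonists and antagonists alike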
# Procedure, shortened: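 Readout is the rise in mean fluorescence from reporter fragment complementation when ERα LBD (aa 310-547) units dimerize in HEK293T cells. Measured 24 h after dosing and analysed as increase over DMSO control.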
# [9] = molecular target: Estrogen receptor (Homo sapiens) (UniProt P03372); assay: OT_ER_ERaERa_0480: Odyssey Thera (OT) 8-hour HEK293T Protein-Complementation Assay for Estrogen Receptor-alpha/-alpha Homodimer (AID 2283351);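 further: rise in fluorescence from reassembled reporter fragments on ERα LBD homodimer in nucleus or whole cell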
# Procedure, shortened: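 Binding reporter in which dimerisation of ERα LBD (aa 310-547) fusions reconstitutes a fluorescent reporter in HEK293T cells. Compounds incubated 8 h; mean fluorescence intensity increase versus DMSO scored.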
# [10] = molecular target: T1, Estrogen receptor (Homo sapiens) + Estrogen receptor beta (Homo sapiens) (UniProt P03372+Q92731); assay: OT_ER_ERaERb_0480: Odyssey Thera (OT) 8-hour HEK293T Protein-Complementation Assay for Estrogen Receptor-alpha/-beta Heterodimer (AID 2283352)
# T1 sequence (P03372 whole entry, looked up, the tested form may be a part): as above
# T1 sequence (Q92731 whole entry, looked up, the tested form may be a part): as the sequence (Q92731 whole entry, looked up, the tested form may be a part) above
# Procedure, shortened: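 Fluorescence intensity readout from a protein-fragment complementation reporter in HEK293T; ER-alpha/ER-beta LBD heterodimer. Dosing 8 h. Gain-of-signal fit relative to DMSO negative control; laser scanning cytometry of whole-well cell population.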
# [11] = molecular target: Androgen Receptor/SRC-1 Co-activator, AR (gene 367) (UniProt P10275); assay: OT_AR_ARSRC1_0960: Odyssey Thera (OT) 16-hour HEK293T Protein-Complementation Assay for Androgen Receptor/SRC-1 Co-activator (AID 2283353);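 further: actives raise the signal above DMSO so potency reflects increased AR and SRC-1 complex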
# Chain of Androgen Receptor/SRC-1 Co-activator, AR (gene 367) (P10275 whole entry, looked up, the tested form may be a part): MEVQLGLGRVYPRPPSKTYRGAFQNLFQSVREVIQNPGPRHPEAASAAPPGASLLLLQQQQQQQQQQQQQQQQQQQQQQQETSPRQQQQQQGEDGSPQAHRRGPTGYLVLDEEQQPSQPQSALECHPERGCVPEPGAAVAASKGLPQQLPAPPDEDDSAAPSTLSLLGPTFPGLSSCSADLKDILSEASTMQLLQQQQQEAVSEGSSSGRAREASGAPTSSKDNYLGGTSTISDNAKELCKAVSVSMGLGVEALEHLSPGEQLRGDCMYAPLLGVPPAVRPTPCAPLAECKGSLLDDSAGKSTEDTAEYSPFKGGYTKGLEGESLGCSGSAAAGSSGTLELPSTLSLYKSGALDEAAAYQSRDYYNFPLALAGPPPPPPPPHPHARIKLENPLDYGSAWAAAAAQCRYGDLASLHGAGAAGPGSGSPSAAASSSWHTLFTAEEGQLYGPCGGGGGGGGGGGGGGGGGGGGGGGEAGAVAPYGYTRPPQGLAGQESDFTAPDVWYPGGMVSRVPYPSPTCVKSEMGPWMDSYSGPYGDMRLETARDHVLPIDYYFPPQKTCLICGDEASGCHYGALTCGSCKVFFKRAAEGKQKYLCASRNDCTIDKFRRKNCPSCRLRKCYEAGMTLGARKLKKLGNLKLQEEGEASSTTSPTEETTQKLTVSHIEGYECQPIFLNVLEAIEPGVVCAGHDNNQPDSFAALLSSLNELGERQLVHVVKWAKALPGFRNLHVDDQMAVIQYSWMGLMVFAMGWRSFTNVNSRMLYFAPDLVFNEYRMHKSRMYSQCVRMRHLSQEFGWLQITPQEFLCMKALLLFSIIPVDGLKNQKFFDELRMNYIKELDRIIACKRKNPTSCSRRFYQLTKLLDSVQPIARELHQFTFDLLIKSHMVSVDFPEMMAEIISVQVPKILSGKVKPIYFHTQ
# Procedure, shortened: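 Interaction of AR with SRC-1 was followed by YFP fragment complementation in HEK293T cells after 16 h of dosing. Gain of nuclear-over-cytoplasmic 488 nm fluorescence against DMSO controls defined activity.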
# [12] = molecular target: Androgen Receptor/SRC-1 Co-activator, AR (gene 367) (UniProt P10275); assay: OT_AR_ARSRC1_0480: Odyssey Thera (OT) 8-hour HEK293T Protein-Complementation Assay for Androgen Receptor/SRC-1 Co-activator (AID 2283354);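 further: hits raise the complementation signal above DMSO so AC50 marks enhancers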
# Procedure, shortened: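 HEK293T cells stably expressing AR and SRC-1 fused to split Venus YFP fragments via (Gly4Ser)2 linkers were read 8 h after compound dosing. Complementation was imaged at 488 and 635nm, and nuclear/cytoplasmic fluorescence ratio (488nm) was taken over ≥400 cells; gain-of-signal versus DMSO.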
# [13] = molecular target: T1, Estrogen receptor (Homo sapiens) + Estrogen receptor beta (Homo sapiens); assay: OT_ER_ERaERb_1440: Odyssey Thera (OT) 24-hour HEK293T Protein-Complementation Assay for Estrogen Receptor-alpha/-beta Homodimer (AID 2283356);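 further: heteromer of ER alpha and ER beta binding domains; hits raise reporter fluorescence and both agonists and antagonists give an increase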
# Procedure, shortened: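 Readout: mean fluorescence intensity in nucleus (agonists) or nucleus plus cytoplasm (antagonists), read by laser scanning cytometer after 24 h compound exposure of HEK293T cells carrying ERα/ERβ LBD fragment-complementation constructs; DMSO baseline.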
# [14] = molecular target: human Peroxisome Proliferator-activated Receptor alpha (PPARa), PPARA (gene 5465) (UniProt Q07869); assay: NVS_NR_hPPARa: NovaScreen (NVS) Nuclear Receptor Binding Assay for human Peroxisome Proliferator-activated Receptor alpha (PPARa) (AID 2283359);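 further: activity means loss of TR-FRET signal versus DMSO baseline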
# Procedure, shortened: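 Cell-free binding assay with extracted human protein, read by TR-FRET 1 h after chemical dosing. Loss of signal relative to DMSO baseline indicates binding. Primary screen used duplicate single concentration (25 uM); actives followed up in concentration series.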
# [15] = molecular target: Bile acid receptor (Homo sapiens) (UniProt Q96RI1); assay: NVS_NR_hFXR_Antagonist: NovaScreen (NVS) Nuclear Receptor Binding Assay for human Farnesoid X Receptor Antagonism (FXR) (AID 2283350)
# Procedure, shortened: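 Cell-free TR-FRET ligand-binding read-out on human FXR (NR1H4) in antagonist mode, measured 1 h after dosing. Primary screen in duplicate at 25 uM, actives retested in concentration series; signal loss scored versus DMSO.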
# [16] = molecular target: Retinoic acid receptor alpha (Homo sapiens) (UniProt P10276); assay: NVS_NR_hRAR_Antagonist: NovaScreen (NVS) Nuclear Receptor Binding Assay for human Retinoic Acid Alpha Receptor Antagonism (RAR) (AID 2283358)
# Chain of Retinoic acid receptor alpha (Homo sapiens) (P10276 whole entry, looked up): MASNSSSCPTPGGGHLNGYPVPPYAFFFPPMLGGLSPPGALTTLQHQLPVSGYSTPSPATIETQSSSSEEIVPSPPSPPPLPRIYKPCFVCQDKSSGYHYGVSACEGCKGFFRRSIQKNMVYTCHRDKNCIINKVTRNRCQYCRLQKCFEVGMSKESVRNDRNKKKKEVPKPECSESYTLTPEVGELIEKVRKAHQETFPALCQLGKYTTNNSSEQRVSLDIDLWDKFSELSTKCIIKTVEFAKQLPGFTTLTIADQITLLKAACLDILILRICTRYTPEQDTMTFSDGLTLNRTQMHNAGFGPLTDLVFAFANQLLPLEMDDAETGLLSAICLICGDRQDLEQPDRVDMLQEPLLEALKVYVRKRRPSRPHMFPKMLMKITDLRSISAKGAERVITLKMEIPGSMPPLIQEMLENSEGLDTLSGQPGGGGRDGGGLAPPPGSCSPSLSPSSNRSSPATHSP
# Procedure, shortened: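 Cell-free TR-FRET binding assay on extracted receptor protein, run in antagonist mode; signal read 2 hours after chemical dosing. Loss of signal was fitted relative to DMSO baseline. Screened at 25 uM in duplicate, actives followed up in concentration series.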
# [17] = molecular target: rat Glutamate, MK-801 Agonist Site (GluNMDA_MK801), Grin1 (gene 24408) (UniProt P35439); assay: NVS_LGIC_rGluNMDA_MK801_Agonist: NovaScreen (NVS) Ligand-Gated Ion Channel Assay for rat Glutamate, MK-801 Agonist Site (GluNMDA_MK801) (AID 2283340)
# Procedure, shortened: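 Radioligand binding at MK-801 site in rat forebrain membranes, 1.5 h incubation, filter-based scintillation counting. Initially 25 uM in duplicate; actives then run in concentration-response up to 50 uM, fitted for gain of signal versus DMSO.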
smiles,measurement,setting,value
CC(=O)[C@@]1(O)CC[C@H]2[C@@H]3CCC4=CC(=O)CC[C@]4(C)[C@H]3CC[C@@]21C,AC50,NCBI gene 100848466,0.467 µM (active)
same,AC50,[1],15.4 µM (active)
same,outcome,[1],inactive
same,AC50,[2],0.49 µM (active)
same,outcome,[2],inactive
same,outcome,[3],inactive
same,AC50,PGR (gene 5241),0.645 µM (active)
O=C1c2c(O)cccc2Cc2cccc(O)c21,AC50,NCBI gene 100848466,42.7 µM (active)
O=C1NC(=O)C(c2ccccc2)(c2ccccc2)N1,outcome,[4],inactive
CSc1ccc(Oc2ccc(S(N)(=O)=O)cc2CN(C)C)cc1C,outcome,[5],inactive
same,AC50,[6],11.7 µM (active)
same,outcome,[7],inactive
same,outcome,[8],inactive
same,outcome,[9],inactive
same,outcome,[10],inactive
same,AC50,[11],80.7 µM (active)
same,AC50,[12],77 µM (active)
same,outcome,[13],inactive
same,outcome,[14],inactive
same,outcome,PGR (gene 5241),inactive
CCN(CC)CCOc1ccc(C(=C(Cl)c2ccccc2)c2ccccc2)cc1,outcome,[5],inactive
same,AC50,[6],1.82 µM (active)
same,AC50,NCBI gene 100848466,11.6 µM (active)
same,AC50,[4],34 µM (active)
same,AC50,[2],4.82 µM (active)
same,AC50,[15],13.5 µM (active)
same,AC50,[3],21.5 nM (active) and 118 nM (active) and 9.83 nM (active)
same,AC50,[16],16.1 µM (active) and 11 µM (active) and 12.5 µM (active)
Cn1cnc2c1c(=O)[nH]c(=O)n2C,outcome,[6],inactive
same,outcome,PGR (gene 5241),inactive
O=Cc1ccccc1C=O,outcome,[1],inactive
same,AC50,[2],25 µM (active)
same,outcome,[7],inactive
same,outcome,[8],inactive
same,outcome,[9],inactive
same,AC50,[11],75.3 µM (active)
same,AC50,[12],66.1 µM (active)
same,outcome,[13],inactive
same,outcome,[3],inactive
same,outcome,PGR (gene 5241),inactive
CN(C)CCCN1c2ccccc2Sc2ccc(Cl)cc21,AC50,[17],25 µM (active)
same,AC50,[6],1.42 µM (active)
same,outcome,[15],inactive
O=C1OC(c2ccc(O)cc2)(c2ccc(O)cc2)c2ccccc21,outcome,NCBI gene 100848466,inactive
same,AC50,[11],35.3 µM (active)
same,AC50,[12],60.1 µM (active)
same,AC50,[3],12 µM (active)
same,outcome,[16],inactive
